Measured values published in the supplement of paper PMC12340641.

Each molecule was assayed on HEK293FT dCK*-IKZF1 (assay: relative growth recovery (pomalidomide 10 uM = 100%, DMSO = 0%); higher = more growth rescue (IKZF1 fusion degradation)). Conditions: compound concentration: 5 uM; AraC concentration: 0.3 uM; overnight pretreatment + 4 days AraC.
In short: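 HEK293FT cells stably expressing a dCK*-IKZF1 fusion (300/well, 384-well) received 5 μM compound 2 h after seeding. After overnight at 37 °C they received a nucleoside suicide substrate at 0.3 μM plus medium for 4 days. On day 5, Hoechst 33342-stained nuclei were counted by whole-well imaging. Growth recovery was normalised per plate to a reference degrader (100%) and vehicle (0%); values are means of duplicates run on different days.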
In the case of Cc1cc(O)c2c(=O)c3c(O)cc(O)c4c5c(O)cc(O)c6c(=O)c7c(O)cc(C)c8c1c2c(c34)c(c78)c65 [Hypericin], the relative growth recovery is reported as -3.8%.
C[C@H]1O[C@@H](O[C@H]2[C@@H](O)C[C@H](O[C@H]3[C@@H](O)C[C@H](O[C@H]4CC[C@@]5(C)[C@H](CC[C@@H]6[C@@H]5C[C@@H](O)[C@]5(C)C(c7coc(O)c7)CC[C@]65O)C4)O[C@@H]3C)O[C@@H]2C)C[C@H](O)[C@@H]1O (some centres not stated) [Digoxin] showed a relative growth recovery of -12.6%.
CCOc1ccccc1-n1c(C(C)N2CCN(C(=O)COc3ccc(Cl)cc3)CC2)nc2ccccc2c1=O (configuration not stated) [Erastin] showed a relative growth recovery of -1.44%.
C[C@]12CC[C@H](O)C[C@H]1CC[C@@H]1[C@@H]2C[C@@H](O)[C@]2(C)[C@@H](C3=CC(=O)OC3)CC[C@]12O [Digoxigenin] gave a relative growth recovery of -10.9%.
OC1=[C@]([C@]2=C(O)C(C(C=O)=C(O)C(O)=C3C(C)C)=C3C=C2C)C(C)=CC4=C1C(C=O)=C(O)C(O)=C4C(C)C [gossypol] gave a relative growth recovery of -11.7%.
CC[C@@H](C(=O)O)C1CC[C@H](C)C([C@@H](C)[C@H](O)[C@H](C)C(=O)[C@H](CC)C2O[C@]3(C=C[C@@H](O)[C@]4(CC[C@@](C)(C5CC[C@](O)(CC)[C@H](C)O5)O4)O3)[C@H](C)C[C@@H]2C)O1 (some centres not stated) [Salinomycin (Procoxacin)] was tested, and the relative growth recovery was -1.1%.
For CCCCCCCCCCCCCCCC[n+]1ccccc1, the relative growth recovery was -13%.
With O=c1c2ccccc2[se]n1-c1ccccc1 the relative growth recovery was -0.075%.
C[C@@]1(CO)[C@H](O)CC[C@@]2(C)[C@H]1CC[C@H]1C[C@@H]3C[C@@]12CC[C@]3(O)CO [Aphidicolin] was tested, and the relative growth recovery was -12.3%.
N#Cc1nn(-c2c(Cl)cc(C(F)(F)F)cc2Cl)c(N)c1S(=O)C(F)(F)F (configuration not stated) gave a relative growth recovery of -1.52%.
O=C(N/N=C/c1ccc([N+](=O)[O-])o1)c1cc([N+](=O)[O-])cc([N+](=O)[O-])c1O showed a relative growth recovery of -2.9%.
O=C(Nc1ccc(Br)cc1)c1cc(Br)cc(Br)c1O [tribomsalan] gave a relative growth recovery of -2.67%.
